Measurements reported in PubChem BioAssay (NCI).
About 83,000 compounds went through this panel and 20% of them were active in at least one assay; those are over-represented in the sample as a whole.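 How to read the values: 0–100, growth inhibition (40 = 60% inhibited); 0, no net growth; -100 to 0, cell death (-40 = 40% of starting cells died; -100 = all dead).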 A number with no mark means an inactive call. Activity calls are given as the source filed them. The calls were made as follows: active = growth percent below 10; inactive = the rest.

Experiments:
Assay in all cases: NCI-60 one-dose screen, 48 h (100 = growth as untreated, 0 = no growth, -100 = all killed)
Settings in all cases: 10 µM unless noted
[1] = tested on: NCI-H23 lung
[2] = tested on: NCI-H226 lung
[3] = tested on: NCI-H322M lung
[4] = tested on: HOP-62 NSCLC
[5] = tested on: NCI-H460 lung
[6] = tested on: HOP-92 NSCLC
[7] = tested on: NCI-H522 lung
[8] = tested on: A549/ATCC NSCLC
[9] = tested on: 786-0 renal
[10] = tested on: COLO 205 colon

O=C(Oc1ccccc1)c1cc(O)c(O)c(O)c1
growth [1]: 72.3%
growth [2]: 89.8%
growth [3]: 54.8%
growth [4]: 54.9%
growth [5]: 28%
growth [6]: 79.6%
growth [7]: 53.3%
growth [8]: 68.9%
growth [9]: 55%
growth [10]: 99.2%

C1=C2CCCC3=Cc4ccccc4OC23Oc2ccccc21
growth [1]: 42.3%
growth [2]: 56.4%
growth [3]: 50.8%
growth [4]: 41.6%
growth [5]: 13.5%
growth [6]: 61.4%
growth [7]: 3.9% (active)
growth [8]: 32.7%
growth [9]: 26.4%
growth [10]: 25.4%

CCN(CC)CCN1C(=O)c2c(c(C)c3c(oc4cc(OC)ccc43)c2C)C1=O
growth [1]: 95.9%
growth [2]: 27.8%
growth [3]: 85.3%
growth [4]: 95.9%
growth [5]: 44.7%
growth [6]: 100%
growth [7]: 91.9%
growth [8]: 104%
growth [9]: -74% (active)
growth [10]: 99.1%

N#Cc1c(-c2ccc(Cl)cc2)nc(NN=Cc2cccc(Cl)c2)nc1N1CCOCC1
growth [1]: 101%
growth [2]: 91.6%
growth [3]: 88.7%
growth [4]: 92.7%
growth [5]: 91.6%
growth [6]: 89.3%
growth [7]: 94.5%
growth [8]: 81.9%
growth [9]: 70.1%
growth [10]: 61%

O=C1C2C(c3cccs3)C=C(c3ccc(Cl)cc3)N2C(=S)N1c1ccccc1 (stereo not given)
growth [1]: 94.2%
growth [2]: 86.8%
growth [3]: 102%
growth [4]: 101%
growth [5]: 108%
growth [6]: 97.2%
growth [7]: 98.6%
growth [8]: 101%
growth [9]: 102%
growth [10]: 119%

Cc1oc2ccc(O)c(CN3CCCCCC3)c2c1C(=O)Nc1ccc(C(F)(F)F)cc1
growth [1]: 69.9%
growth [2]: 72.4%
growth [3]: 69.3%
growth [4]: 70.4%
growth [5]: 51.5%
growth [6]: 34.9%
growth [7]: 72.5%
growth [8]: 61.2%
growth [9]: 49.5%
growth [10]: 48.7%

COc1cc(/C=C2\CN(S(=O)(=O)c3ccc(C)cc3)C/C(=C\c3cc(CN4CCCC4)c(O)c(OC)c3)C2=O)cc(CN2CCCC2)c1O
growth [1]: -53.5% (active)
growth [2]: 31.9%
growth [3]: 10.8%
growth [4]: 4.13% (active)
growth [5]: -67.4% (active)
growth [6]: -16.7% (active)
growth [7]: -36.2% (active)
growth [8]: 21.2%
growth [9]: -74.7% (active)
growth [10]: -49.4% (active)

O=C(Nc1ccccc1)Nc1ccccc1CNc1nc(Nc2ccc(OCCN3CCCC3)cc2)ncc1Cl
growth [1]: 68.1%
growth [2]: 89.4%
growth [3]: 91.1%
growth [4]: 79.3%
growth [5]: -37.7% (active)
growth [6]: 65.1%
growth [7]: 58.6%
growth [8]: 59.4%
growth [9]: 9.35% (active)
growth [10]: 33%

CCOC(=O)C1=CCC(n2cc(F)c(=O)[nH]c2=O)O1 (stereo not given)
growth [1]: 101%
growth [2]: 103%
growth [3]: 127%
growth [4]: 122%
growth [5]: 97.8%
growth [6]: 107%
growth [7]: 112%
growth [8]: 102%
growth [9]: 107%
growth [10]: 109%

CNC1=C([N+](=O)[O-])C(c2ccc(OC)cc2)C(C#N)=C(c2ccc[nH]2)O1 (stereo not given)
growth [1]: 98.5%
growth [2]: 102%
growth [3]: 101%
growth [4]: 99%
growth [5]: 100%
growth [6]: 96.2%
growth [7]: 92.3%
growth [8]: 106%
growth [9]: 106%
growth [10]: 107%

O=C(O)c1cc2ccccc2s1
growth [1]: 101%
growth [2]: 98.2%
growth [3]: 110%
growth [4]: 96.9%
growth [5]: 104%
growth [6]: 90%
growth [7]: 107%
growth [8]: 104%
growth [9]: 106%
growth [10]: 113%

N#C/C(=C/C=C/c1ccccc1)S(=O)c1ccccc1 (stereo not given)
growth [1]: -36.6% (active)
growth [2]: 12%
growth [3]: 10.4%
growth [4]: -25.6% (active)
growth [5]: -30% (active)
growth [6]: -58.5% (active)
growth [7]: -68.3% (active)
growth [8]: 2.3% (active)
growth [9]: -89.7% (active)
growth [10]: -56.4% (active)

N#CSCc1cc(Cl)c(CSC#N)cc1Cl
growth [1]: 72.8%
growth [2]: 73.3%
growth [3]: 112%
growth [4]: 113%
growth [5]: 74.6%
growth [6]: 11.8%
growth [7]: 22.5%
growth [8]: 120%
growth [9]: 71.4%
growth [10]: 61.6%

CC(=O)Cc1nsc(NC(=O)c2cc(-c3cc(Cl)ccc3Cl)oc2C)n1
growth [1]: 99.5%
growth [2]: 94.5%
growth [3]: 104%
growth [4]: 102%
growth [5]: 103%
growth [6]: 112%
growth [7]: 90.2%
growth [8]: 98.8%
growth [9]: 97%
growth [10]: 115%

COC(=O)[C@H](C)NC(=O)[C@@H]1CCCN1C(=O)CNC(=O)[C@H](C)N
growth [1]: 105%
growth [2]: 101%
growth [3]: 96.5%
growth [4]: 114%
growth [5]: 106%
growth [6]: 89%
growth [7]: 96.2%
growth [8]: 106%
growth [9]: 98%
growth [10]: 104%

CCCc1cc(CCC)n2nc(N)nc2n1
growth [1]: 103%
growth [2]: 94.8%
growth [3]: 97.9%
growth [4]: 97.5%
growth [5]: 110%
growth [6]: 106%
growth [7]: 109%
growth [8]: 112%
growth [9]: 97.1%
growth [10]: 103%

N=C(N)c1ccc(-c2ccc(-c3ccccc3)s2)nc1
growth [1]: 94.1%
growth [2]: 92.8%
growth [3]: 80.4%
growth [4]: 88.8%
growth [5]: 23.1%
growth [6]: 70.2%
growth [7]: 83.9%
growth [8]: 83.8%
growth [9]: 91.3%
growth [10]: -6.33% (active)

Nc1ccc(N)c2c1C(=O)c1cccc([N+](=O)[O-])c1C2=O
growth [1]: -29.1% (active)
growth [2]: 16.6%
growth [3]: 2.12% (active)
growth [4]: 9.73% (active)
growth [5]: -3.34% (active)
growth [6]: 63.3%
growth [7]: 25.6%
growth [8]: 20.8%
growth [9]: 17.4%
growth [10]: 66.3%

COc1cc(-c2c(-c3ccccc3)c[nH]c2C(=O)NCCCO)c(OC)c2c1OCO2
growth [1]: 96.3%
growth [2]: 95%
growth [3]: 95.9%
growth [4]: 98.2%
growth [5]: 110%
growth [6]: 97%
growth [7]: 93.9%
growth [8]: 103%
growth [9]: 102%
growth [10]: 114%

CCN1C(=O)N(CC)C2C1NC(=S)N2/N=C/C=C/c1cccs1 (stereo not given)
growth [1]: 42.6%
growth [2]: 64.5%
growth [3]: 50.9%
growth [4]: 51.1%
growth [5]: 7.03% (active)
growth [6]: 88.8%
growth [7]: -5.25% (active)
growth [8]: 24.9%
growth [9]: 43.1%
growth [10]: 18.3%

COC(=O)c1sc(-c2ccc(C)cc2)cc1O
growth [1]: 99.1%
growth [2]: 109%
growth [3]: 94.2%
growth [4]: 109%
growth [5]: 101%
growth [6]: 105%
growth [7]: 105%
growth [8]: 103%
growth [9]: 96.7%
growth [10]: 107%

CC(Cc1cccc2ccccc12)C(N)=O (stereo not given)
growth [1]: 99.9%
growth [2]: 100%
growth [3]: 98.1%
growth [4]: 94.6%
growth [5]: 110%
growth [6]: 81.1%
growth [7]: 96.6%
growth [8]: 96.7%
growth [9]: 97.7%
growth [10]: 111%

CN(C)c1ccc(/C=N/NC(=O)CSc2nc3sc4c(c3c(=O)n2-c2ccccc2)CCCCC4)cc1
growth [1]: 29.7%
growth [2]: 96.5%
growth [3]: 44.9%
growth [4]: 21.5%
growth [5]: 1.49% (active)
growth [6]: 50.3%
growth [7]: 21.2%
growth [8]: 6.63% (active)
growth [9]: 45%
growth [10]: 33.8%

COc1ccc(/C=N/NC(=O)Cn2nnc3ccccc32)cc1
growth [1]: 101%
growth [2]: 96.4%
growth [3]: 89.1%
growth [4]: 99.9%
growth [5]: 96.6%
growth [6]: 104%
growth [7]: 90.9%
growth [8]: 96.5%
growth [9]: 103%
growth [10]: 109%

COc1ccc(Cn2cc(C(=O)N=Nc3c(O)[nH]c4ccc(Br)cc34)nn2)cc1
growth [1]: 102%
growth [2]: 97.5%
growth [3]: 102%
growth [4]: 111%
growth [5]: 111%
growth [6]: 114%
growth [7]: 89.1%
growth [8]: 95.1%
growth [9]: 99.6%
growth [10]: 115%

CCCC1Cc2cc(-n3nc(C)c4c3CC(C)(C)CC4=O)cc(NC3CCC(O)CC3)c2C(=O)N1 (stereo not given)
growth [1]: 34.5%
growth [2]: 47.7%
growth [3]: 50.5%
growth [4]: 40.1%
growth [5]: 18%
growth [6]: -0.467% (active)
growth [7]: 39.1%
growth [8]: 31.6%
growth [9]: 49.9%
growth [10]: 14%

O=C(NC1CCCCCC1)c1ccc2c(=O)n3c(nc2c1)CCCCC3
growth [1]: 97.7%
growth [2]: 106%
growth [3]: 90.7%
growth [4]: 99.2%
growth [5]: 101%
growth [6]: 84.6%
growth [7]: 103%
growth [8]: 97%
growth [9]: 106%
growth [10]: 102%
